Test [1] concerns Noggin (protein binding on small-molecule microarray). Nature of the test: Noggin binders on small-molecule microarray, primary screen, biochemical, 635/667 nm fluorescence (AID 1095).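 Further: score merges 667 nm feature fluorescence with signal to noise over triplicate slides.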 The note with it: 635 nm fluorescence, higher = more signal.
The target in test [2] is Neurogenic locus notch homolog protein 3 (Homo sapiens) (UniProt Q9UM47). Kind of test: NOTCH3 binders on small-molecule microarray, primary screen, biochemical, 635/667 nm fluorescence (AID 1096). The note with it: NOTCH3 binding, 635 nm fluorescence, higher = more signal.
Test [3] is described as follows: small-molecule microarray binders of probe aEGFR, primary screen, biochemical, biotinylated probe, 635/667 nm fluorescence (AID 1097).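 Further: probe is a biotinylated anti-EGFR antibody binding compounds printed on slides; score combines fluorescence near 667 nm and signal to noise of each spot.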 Particulars: higher = more signal.
For test [4], the system named is Plasmodium falciparum Sir2 (PF13_0152, Sir2A). Nature of the test: pfSir2 binders on small-molecule microarrays, primary screen, biochemical, small-molecule microarray, 635 nm fluorescence (AID 1098).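 Further: score merges spot fluorescence intensity with its signal-to-noise ratio.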 The note with it: small-molecule microarray binding, fluorescence 635 nm; higher = more signal.
Test [5] in a line: small-molecule microarray binders of probe aDKK1, primary screen, biochemical, biotinylated probe, 635/667 nm fluorescence (AID 1099).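 Further: score merges 667nm spot fluorescence with signal to noise across triplicate slides.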 Particulars: higher = more signal.
The nature of test [6]: small-molecule microarray binders of probe aCHRDL2, primary screen, biochemical, biotinylated probe, 635/667 nm fluorescence (AID 1100). Particulars: higher = more signal.
Test [7] is described as follows: splicing luciferase reporter signal modulators, primary screen, spliceosome inhibition project, cell-based, HEK293, splice +/- reporter (AID 1101).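 Further: HEK293 cells carrying a splicing-competent luciferase reporter gene; test concentration not given here.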 Particulars: luminescence, 24 h, higher = more signal, called active from +8 up or from −8 down. (In general: In a reporter assay the amount or activity of a reporter protein is the signal.)
For test [8], the target named is Fibroblast growth factor 10 (Homo sapiens) (UniProt O15520). Nature of the test: FGF10 binders on small-molecule microarrays, primary screen, biochemical, small-molecule microarray, 635 nm fluorescence (AID 1102). The note with it: FGF10 binding, fluorescence 635 nm, higher = more signal.
Test [9] deals with glycogen synthase kinase-3 (GSK3A per assay name; protocol says GSK3B). Nature of the test: GSK3 binders on small-molecule microarrays, primary screen, biochemical, small-molecule microarray, 635 nm fluorescence, GSK3A (AID 1103). Further: the record names both GSK3A and GSK3B. Particulars: small-molecule microarray binding, fluorescence 635 nm; higher = more signal.
In test [10] the target is Epidermal growth factor receptor (Homo sapiens) (UniProt P00533). Kind of test: EGFR binders on small-molecule microarrays, primary screen, biochemical, small-molecule microarray, 635 nm fluorescence (AID 1104).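 Further: score merges 667 nm emission intensity with spot signal to noise over triplicate slides.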 The note with it: EGFR binding, higher = more signal.
Test [11] concerns the target Follistatin-related protein 3 (Homo sapiens) (UniProt O95633). Nature of the test: FSTL3 binders on small-molecule microarrays, primary screen, biochemical, small-molecule microarray, 635 nm fluorescence (AID 1105).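 Further: score merges emission near 667 nm and signal to noise per printed spot across three slides.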 The note with it: FSTL3 binding, higher = more signal.
Test [12] has as its target Dickkopf-related protein 1 (Homo sapiens) (UniProt O94907). Nature of the test: DKK1 binders on small-molecule microarrays, primary screen, biochemical, small-molecule microarray, 635 nm fluorescence scan (AID 1106).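 Further: score merges emission near 667 nm with signal to noise over three replicate slides.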 The note with it: DKK1 binding, higher = more signal.
Test [13] relates to Inhibin beta A chain (activin A). Nature of the test: INHBA (activin A) binders on microarrays, primary screen, biochemical, small-molecule microarray, 635 nm fluorescence scan (AID 1107).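 Further: mouse activin A protein probed at 4.33 µg/mL on printed slides; score merges bound-protein fluorescence near 667 nm with spot signal-to-noise.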 Particulars: small-molecule microarray binding, higher = more signal.
The test system of test [14] is Human papillomavirus type 1a protein E7 (residues 44-93). Nature of the test: HPV1a E7 fragment binders on microarrays, primary screen, biochemical, small-molecule microarray, residues 44-93, 635 nm fluorescence (AID 1108).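 Further: E7 fragment applied at 1 µg/mL in TBST for 1 h at 4 C; score combines spot fluorescence with its signal to noise ratio.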 Particulars: small-molecule microarray binding, fluorescence 635 nm; higher = more signal.
Test [15] can be described thus: modulators of HCV replicon luciferase signal, primary screen, HCV replication inhibitor project, Huh7 cells, luciferase reporter (AID 1109).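 Further: huh7 hepatoma cells harbouring a luciferase neomycin HCV replicon reporter; luciferase luminescence as measure of HCV replicon replication; test concentration not given here.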 Particulars: 48 h, higher = more signal. For orientation: Replicon systems follow genome replication, usually without infectious particles.
For test [16], the target named is Left-right determination factor 2 (Homo sapiens) (UniProt O00292). Kind of test: LEFTY2 binders on small-molecule microarrays, primary screen, biochemical, small-molecule microarray, 635 nm fluorescence scan (AID 1110). Particulars: LEFTY2 binding, higher = more signal.
The target in test [17] is Calmodulin-1 (Homo sapiens) (UniProt P0DP23). Kind of test: CALM1 binders on microarrays, EGTA buffer, profiling panel, biochemical, small-molecule microarray, Cy5-labelled CALM1 (AID 1111).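 Further: labelled calmodulin applied in Tris saline Tween buffer holding calcium plus EGTA and DTT.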 Particulars: Cy5-CALM1 binding fluorescence, higher = more signal.
For test [18] the target is unchanged. Nature of the test: calcium-bound CALM1 binders on microarrays, profiling panel, artefact control for SMM control-protein annotation, biochemical, small-molecule microarray, Cy5-labelled CALM1, plus calcium (AID 1112).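 Further: score merges spot fluorescence with signal to noise from triplicate slides.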 The note with it: Cy5-CALM1 binding fluorescence, higher = more signal.
Test [19] can be described thus: small-molecule microarray binders of probe aWnt5a, primary screen, biochemical, biotinylated probe, 635/667 nm fluorescence (AID 1113).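 Further: score merges 667 nm fluorescence intensity with signal-to-noise per printed feature.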 Particulars: higher = more signal.
The nature of test [20]: small-molecule microarray binders of probe aShh, primary screen, biochemical, biotinylated probe, 635/667 nm fluorescence (AID 1114).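 Further: probe is biotin-labelled aShh protein from a stem cell growth factor screen; measures binding of labelled protein to compounds printed on the slide; score merges feature fluorescence at 667 nm with signal-to-noise.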 Particulars: higher = more signal.

Among the data in PubChem BioAssay are composite z-score and z-score values, retold here.

Active and inactive are the calls of the source.

Dickkopf-related protein 1 (Homo sapiens), sequence (O94907 whole entry, looked up): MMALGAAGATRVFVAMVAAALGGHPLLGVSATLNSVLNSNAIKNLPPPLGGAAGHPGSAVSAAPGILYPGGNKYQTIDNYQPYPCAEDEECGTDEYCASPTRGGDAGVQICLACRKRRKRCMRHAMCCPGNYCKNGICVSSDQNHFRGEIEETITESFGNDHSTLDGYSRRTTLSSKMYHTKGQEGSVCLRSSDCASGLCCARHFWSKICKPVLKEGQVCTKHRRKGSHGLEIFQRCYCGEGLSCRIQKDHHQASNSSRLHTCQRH
Neurogenic locus notch homolog protein 3 (Homo sapiens), sequence (Q9UM47 whole entry, looked up): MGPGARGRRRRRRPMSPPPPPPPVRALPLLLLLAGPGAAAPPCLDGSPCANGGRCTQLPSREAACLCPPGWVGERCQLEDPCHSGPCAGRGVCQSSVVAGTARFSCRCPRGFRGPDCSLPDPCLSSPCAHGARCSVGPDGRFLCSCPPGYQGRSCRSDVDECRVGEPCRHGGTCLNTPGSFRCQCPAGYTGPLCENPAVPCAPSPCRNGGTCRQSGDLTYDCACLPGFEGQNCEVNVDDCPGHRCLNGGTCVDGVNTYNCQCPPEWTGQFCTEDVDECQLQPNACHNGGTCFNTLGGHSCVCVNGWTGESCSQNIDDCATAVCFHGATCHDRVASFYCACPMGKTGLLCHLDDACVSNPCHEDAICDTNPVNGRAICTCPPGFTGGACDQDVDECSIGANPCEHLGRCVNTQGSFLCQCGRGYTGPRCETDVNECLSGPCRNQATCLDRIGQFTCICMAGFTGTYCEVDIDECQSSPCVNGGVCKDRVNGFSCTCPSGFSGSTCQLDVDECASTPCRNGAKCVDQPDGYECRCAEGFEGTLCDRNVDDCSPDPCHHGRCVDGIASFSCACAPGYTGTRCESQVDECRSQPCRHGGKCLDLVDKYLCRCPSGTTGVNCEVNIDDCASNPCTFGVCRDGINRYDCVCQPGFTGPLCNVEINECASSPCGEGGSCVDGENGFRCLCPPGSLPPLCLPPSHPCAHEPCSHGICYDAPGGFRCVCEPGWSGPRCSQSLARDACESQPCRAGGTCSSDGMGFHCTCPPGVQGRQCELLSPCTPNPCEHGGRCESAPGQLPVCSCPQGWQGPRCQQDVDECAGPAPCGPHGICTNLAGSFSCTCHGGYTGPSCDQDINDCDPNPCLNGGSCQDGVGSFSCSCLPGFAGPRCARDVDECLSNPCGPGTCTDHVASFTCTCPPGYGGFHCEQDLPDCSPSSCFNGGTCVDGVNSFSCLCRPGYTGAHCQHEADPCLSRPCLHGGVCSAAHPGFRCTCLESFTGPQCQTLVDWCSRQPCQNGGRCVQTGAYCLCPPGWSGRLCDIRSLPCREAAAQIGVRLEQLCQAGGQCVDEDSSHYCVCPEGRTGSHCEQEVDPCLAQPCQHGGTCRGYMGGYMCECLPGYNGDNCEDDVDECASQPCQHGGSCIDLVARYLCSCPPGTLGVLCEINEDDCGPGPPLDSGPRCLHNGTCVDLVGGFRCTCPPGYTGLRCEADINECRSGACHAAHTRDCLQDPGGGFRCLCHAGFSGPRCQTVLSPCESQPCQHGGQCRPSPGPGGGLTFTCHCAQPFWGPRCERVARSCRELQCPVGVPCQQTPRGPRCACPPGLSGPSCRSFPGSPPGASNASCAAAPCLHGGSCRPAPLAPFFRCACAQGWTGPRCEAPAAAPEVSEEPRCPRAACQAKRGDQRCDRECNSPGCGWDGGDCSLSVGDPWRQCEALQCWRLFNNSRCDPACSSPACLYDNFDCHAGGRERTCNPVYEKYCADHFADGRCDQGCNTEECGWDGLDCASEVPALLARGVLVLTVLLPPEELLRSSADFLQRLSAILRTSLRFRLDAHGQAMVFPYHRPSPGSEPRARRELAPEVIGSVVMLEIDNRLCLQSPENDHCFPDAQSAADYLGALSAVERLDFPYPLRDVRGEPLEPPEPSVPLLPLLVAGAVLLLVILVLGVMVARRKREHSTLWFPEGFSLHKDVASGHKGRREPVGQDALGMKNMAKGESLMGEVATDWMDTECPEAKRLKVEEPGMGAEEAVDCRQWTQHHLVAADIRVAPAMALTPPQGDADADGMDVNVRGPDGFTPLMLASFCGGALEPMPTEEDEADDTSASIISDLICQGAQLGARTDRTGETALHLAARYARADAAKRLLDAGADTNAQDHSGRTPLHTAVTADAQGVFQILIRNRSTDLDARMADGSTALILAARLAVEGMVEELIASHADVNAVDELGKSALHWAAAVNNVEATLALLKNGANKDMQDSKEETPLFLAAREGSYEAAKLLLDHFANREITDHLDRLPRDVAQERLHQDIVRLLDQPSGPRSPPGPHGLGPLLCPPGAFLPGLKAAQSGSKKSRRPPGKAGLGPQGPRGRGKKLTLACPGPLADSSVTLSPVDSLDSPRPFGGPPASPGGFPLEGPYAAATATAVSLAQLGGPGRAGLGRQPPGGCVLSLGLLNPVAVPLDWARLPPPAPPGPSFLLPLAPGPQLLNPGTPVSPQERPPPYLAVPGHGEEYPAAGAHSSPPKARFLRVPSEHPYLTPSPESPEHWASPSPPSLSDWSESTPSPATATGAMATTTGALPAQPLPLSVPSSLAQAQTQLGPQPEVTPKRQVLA
Follistatin-related protein 3 (Homo sapiens), sequence (O95633 whole entry, looked up): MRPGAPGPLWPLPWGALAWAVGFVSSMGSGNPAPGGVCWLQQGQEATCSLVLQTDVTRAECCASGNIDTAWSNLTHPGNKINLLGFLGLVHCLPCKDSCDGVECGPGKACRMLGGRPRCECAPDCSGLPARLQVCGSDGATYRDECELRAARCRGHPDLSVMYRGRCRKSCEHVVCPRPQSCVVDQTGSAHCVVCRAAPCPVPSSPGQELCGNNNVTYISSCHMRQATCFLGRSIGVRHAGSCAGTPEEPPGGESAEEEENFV
Fibroblast growth factor 10 (Homo sapiens), sequence (O15520 whole entry, looked up): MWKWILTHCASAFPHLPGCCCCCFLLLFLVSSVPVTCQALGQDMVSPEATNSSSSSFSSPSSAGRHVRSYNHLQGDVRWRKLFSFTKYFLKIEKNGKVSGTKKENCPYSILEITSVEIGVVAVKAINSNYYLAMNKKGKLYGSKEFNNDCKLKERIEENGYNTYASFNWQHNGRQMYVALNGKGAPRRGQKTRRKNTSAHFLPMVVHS
Left-right determination factor 2 (Homo sapiens), sequence (O00292 whole entry, looked up): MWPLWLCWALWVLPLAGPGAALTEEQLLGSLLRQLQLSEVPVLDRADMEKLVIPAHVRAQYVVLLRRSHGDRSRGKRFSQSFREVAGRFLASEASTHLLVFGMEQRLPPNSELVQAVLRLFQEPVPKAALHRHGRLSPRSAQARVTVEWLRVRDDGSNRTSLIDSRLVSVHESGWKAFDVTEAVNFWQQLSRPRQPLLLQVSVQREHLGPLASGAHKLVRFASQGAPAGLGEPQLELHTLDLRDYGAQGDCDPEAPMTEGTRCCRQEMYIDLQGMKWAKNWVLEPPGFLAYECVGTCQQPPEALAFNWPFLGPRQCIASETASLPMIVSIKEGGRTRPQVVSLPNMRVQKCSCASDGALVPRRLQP
Epidermal growth factor receptor (Homo sapiens), sequence (P00533 whole entry, looked up): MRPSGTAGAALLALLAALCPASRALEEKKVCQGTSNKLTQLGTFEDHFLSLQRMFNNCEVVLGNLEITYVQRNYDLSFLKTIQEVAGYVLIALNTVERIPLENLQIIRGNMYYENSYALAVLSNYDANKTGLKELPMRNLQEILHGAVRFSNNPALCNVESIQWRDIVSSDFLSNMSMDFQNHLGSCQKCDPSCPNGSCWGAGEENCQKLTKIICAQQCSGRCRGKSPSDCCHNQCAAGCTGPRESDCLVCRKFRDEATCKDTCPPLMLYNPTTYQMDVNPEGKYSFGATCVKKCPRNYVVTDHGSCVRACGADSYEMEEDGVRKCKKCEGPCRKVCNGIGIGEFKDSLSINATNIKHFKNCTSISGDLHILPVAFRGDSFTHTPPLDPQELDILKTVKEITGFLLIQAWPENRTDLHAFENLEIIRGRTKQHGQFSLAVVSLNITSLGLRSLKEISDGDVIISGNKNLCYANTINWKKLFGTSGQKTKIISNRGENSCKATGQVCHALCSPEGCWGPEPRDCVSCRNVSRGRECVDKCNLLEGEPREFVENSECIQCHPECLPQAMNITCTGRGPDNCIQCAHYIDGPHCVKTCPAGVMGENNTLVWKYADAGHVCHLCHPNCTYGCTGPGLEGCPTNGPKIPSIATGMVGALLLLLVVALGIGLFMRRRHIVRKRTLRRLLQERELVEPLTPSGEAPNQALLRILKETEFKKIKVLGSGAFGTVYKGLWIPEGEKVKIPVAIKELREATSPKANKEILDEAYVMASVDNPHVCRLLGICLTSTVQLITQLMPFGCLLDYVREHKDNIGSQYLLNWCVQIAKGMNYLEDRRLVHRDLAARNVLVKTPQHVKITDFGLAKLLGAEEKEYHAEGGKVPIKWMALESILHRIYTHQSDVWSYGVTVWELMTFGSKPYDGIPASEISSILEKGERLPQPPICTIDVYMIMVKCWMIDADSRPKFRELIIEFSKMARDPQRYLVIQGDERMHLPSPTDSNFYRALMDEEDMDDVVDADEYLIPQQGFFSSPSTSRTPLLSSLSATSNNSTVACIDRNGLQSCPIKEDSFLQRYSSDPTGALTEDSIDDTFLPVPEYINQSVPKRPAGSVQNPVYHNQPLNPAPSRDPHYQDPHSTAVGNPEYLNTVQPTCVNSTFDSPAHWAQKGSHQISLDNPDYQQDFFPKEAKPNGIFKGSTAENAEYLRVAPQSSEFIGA

In the case of `CC(C)C(CO)N1C(=O)[C@@H]2[C@H]3C(=O)OCC=C[C@H]3OC23C=CCN(Cc2ccccc2)C(=O)[C@@H]13` (stereo not given in full), the composite z-score in [1] was -0.282; in test [2], -0.316; in test [3] it was -0.287; in test [4] it was -0.734; in test [5], -0.26; in [6], 0.0297. Further, the composite z-score is -0.367 in test [8]; -0.882 in [9]; -1.12 in [10]; -0.718 in test [11]; -0.149 in test [12]; 0.859 in test [13]. In addition, the composite z-score in test [14] was -1.25; in test [16] it was -0.275; in test [17], -0.886; in test [18], -0.783; in test [19] it was -0.256; in test [20], 0.0141. The values for the z-score in [7] and in [15] were -0.346 (inactive) and -0.498, respectively.

Take `O=C(O)[C@H]1C[C@H]2C(=O)N[C@@H](Cc3ccccc3)C(=O)N2[C@H]1c1ccc(O)cc1`: the composite z-score turned out to be 0.108 in [1]; 0.321 in [2]; 0.064 in test [3]; 1.56 in test [4]; 0.844 in [5]; 0.913 in test [6]. For the same compound, the composite z-score is -0.349 in test [8]; 0.661 in test [9]; -0.502 in test [10]; -0.192 in test [11]; -0.0944 in test [12]; 0.945 in test [13]. Besides, the composite z-score was -0.067 in test [14]; -0.307 in test [16]; -0.195 in test [17]; 0.504 in [18]; -0.0678 in test [19]; -0.0783 in test [20]. Also, the z-score in test [7] is -0.282 (inactive); in test [15] it was -0.262.

In the case of `C=C(COC)C(=O)CC[C@H](OC(=O)c1ccccc1-c1ccccc1C(=O)O)c1ccccc1OCCO`, the composite z-score in test [1] is 0.877; in test [2], 0.385; in test [3], -0.155; in test [4], 1.52; in [5] it was -0.227; in test [6], -0.053. For the same compound, the composite z-score in test [8] is 0.595; in test [9] it was 0.264; in test [10], -0.124; in test [11], 0.159; in [12], 0.307; in [13], 1.1. In addition, the composite z-score in [14] was -0.15; in [16] it was 0.273; in test [17], 0.209; in [18], -0.749; in test [19], -0.118; in test [20] it was 0.267. The z-score in test [7] is -0.51 (inactive); in test [15], -1.46.

On to `C=CCNC(=O)[C@H]1[C@@H]2C(=O)O[C@@H](c3ccccc3)[C@@H](c3ccccc3)N2[C@@H](c2ccc(OCCO)cc2)[C@]12C(=O)Nc1ccc(C#CCCO)cc12`, for which the composite z-score was 0.292 in test [1]; 0.73 in test [2]; -0.087 in test [3]; 1.36 in test [4]; 0.299 in test [5]; 0.797 in test [6]. For the same compound, the composite z-score is 0.241 in [8]; -0.145 in test [9]; -0.105 in test [10]; 0.359 in test [11]; -0.059 in [12]; 0.629 in [13]. In addition, the composite z-score is 0.699 in [14]; -0.0631 in test [16]; 0.0076 in test [17]; 0.295 in test [18]; -0.175 in test [19]; -0.0769 in test [20]. The z-score was -1.26 (inactive) in test [7] and -0.735 in [15].

For `CCCCCN1CC=CC23O[C@@H]4/C=C\CCC(C)OC(=O)C4[C@H]2C(=O)N(CCO)[C@@H]3C1=O` (stereo not given in full), the composite z-score in [1] was -1.36; in [2], -0.728; in test [3], -0.317; in test [4] it was 1.3; in [5] it was -0.205; in [6], 0.791. The composite z-score in test [8] was -0.825; in test [9] it was -0.413; in [10] it was -1.81; in [11] it was -1.13; in test [12] it was -1.2; in [13] it was 1.57. Also, the composite z-score in [14] is 0.408; in [16] it was -1.43; in test [17] it was -0.659; in [18], -0.295; in [19], -0.176; in test [20] it was -0.279. The z-score was -0.688 (inactive) in [7] and 0.382 in test [15].
